From PubChem
Most compounds without a hit are left out; they make up all but 12% or so of the library.
NS1 inh: influenza NS1 inhibition; Potency, µM (highest dose often 46.1 µM), for inactives: at the top dose activity, positive = more growth; 270,000 compounds, 0.4% hits; calls by dose curve; also: actives are rising curves; nearly all actives have a fitted effect of over 50% in size
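OD600 was taken as the measure of yeast growth restored by compound in an NS1-expressing S. cerevisiae strain. Cells had been washed out of glucose medium and diluted 1:100 into galactose -URA medium, pH 6.0.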
AMA1-RON2 inh: inhibitors of Plasmodium falciparum AMA1-RON2 interaction; AlphaScreen AMA1-biotinylated RON2 peptide binding; Potency, µM (series often up to 58.2 µM), for inactives: at the highest dose activity change, negative = inhibition, usual class: inhibitors; 360,000 compounds, 0.2% hits; AID 720542;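 also: 0% = vehicle wells and -100% = peptide control; nearly all actives have a fitted effect of over 45% in size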
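AMA1 (3D7) with his tag at 25 nM final met compounds first, then biotinylated RON2 peptide at 25 nM; detection used donor plus acceptor beads, 10 µg/mL apiece, read by AlphaScreen after 30 min at room temperature.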
Pf growth 96h: inhibits malaria parasite growth, 96 h. P. falciparum luciferase reporter growth, 96 h. AID 504834. Potency, µM (doses to about 28.7 µM), without a hit: at the top dose activity change, negative = inhibition, hits mostly inhibitors. 320,000 compounds, 6.9% hits; also: % is scaled to controls: 0 for no effect and ±100 for the full control effect
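Infected RBCs, 2% Hct / 0.05% parasitemia final; luciferase-reporter P. falciparum; cpd 96 h, 37 C, 5% CO2; luciferase detection reagent; luminescence.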
HCV inh: inhibitors of hepatitis C virus infection; AID 651820; Potency, µM (series often up to 41.8 µM), for the others: top-dose activity change, negative = inhibition, most hits filed as inhibitors; Huh7.5.1 HCVcc-Cre infection, luciferase reporter, 44 h; 340,000 compounds, 3.4% hits; also: % is scaled to controls: 0 for no effect and ±100 for the full control effect
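After 44 h co-culture of compound, cells and HCVcc-Cre (~0.5 moi), substrate is added for 15 min at room temperature and luciferase measured over 15 sec. Cells were seeded at 1,000/well and pre-cultured 4 h.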
SARS PLP yeast: inhibitors of SARS-CoV papain-like protease in yeast. Potency, µM (highest dose often 32.9 µM), without a hit: at the highest dose activity, positive = growth rescue, hits mostly activators. S. cerevisiae expressing SARS-CoV PLpro, growth rescue. 330,000 compounds, 0.19% hits; calls by dose curve; also: 0% is about no effect; nearly all actives have a fitted effect of over 55% in size
Pf growth 48h: inhibits P. falciparum growth in the first generation, 48 h; P. falciparum luciferase growth in erythrocytes, 48 h; Potency, µM (highest dose often 28.7 µM), for the others: at the highest dose activity change, negative = inhibition, most hits filed as inhibitors; 310,000 compounds, 5.9% hits; AID 504832; also: % is scaled to controls: 0 for no effect and ±100 for the full control effect
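Read-out is firefly luciferase luminescence from an integrated reporter in P. falciparum, so falling signal marks reduced parasite growth. Infected erythrocytes were at 2% hematocrit and 0.1% parasitemia (final) in Albumax-supplemented RPMI 1640.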
An asterisk follows results filed as active; ? = inconclusive; · = no result shown; [ ] = dose if it differs, or a comment. Unless noted, calls follow the shape of the dose curve; as a rule, active = well fitted curve in the direction sought with a large enough effect; inconclusive = small, poorly fitted or top-dose-only effect, or another doubt; inactive = no such curve, though single readings can be large; an effect the other way counts as inactive or inconclusive. Potency is read from the fitted curve at half-maximal effect.

SMILES	NS1 inh	AMA1-RON2 inh	Pf growth 96h	HCV inh	SARS PLP yeast	Pf growth 48h
COC(=O)c1c(-c2ccc(F)cc2)noc1N	-1%	2%	4.7µM*	14%	-6%	25%
CC(C)c1ccccc1NC(=O)C1CC(=O)N(C2CCCC2)C1 (stereo unspecified)	-6%	0%	8%	12%	2%	-9%
COc1cc(/C(O)=C(\C#N)c2nc3ccccc3[nH]2)cc(OC)c1OC	?	70%	15µM*	-4%	0%	?
COC(=O)[C@H]1[C@@H](C)N(CCc2cc(OC)c(OC)c(OC)c2)C(=O)N[C@H]1c1ccccc1	·	-2%	·	22µM*	·	·
Cn1c(N)c(C(=O)COC(=O)c2cc(S(=O)(=O)NCc3ccccc3)ccc2O)c(=O)n(C)c1=O	·	0%[11.6 µM]	·	12%	·	·
Cc1nn(-c2ccc(N3CCOCC3)nn2)c(C)c1CCC(=O)NCc1ccccc1	3%	2%	1%	3%	11%	1%
COc1cc(/C=C(\C#N)c2nc3ccccc3[nH]2)ccc1OC(=O)c1ccco1	-3%	9%	20%	?	-13%	58%
COc1ccccc1NS(=O)(=O)c1ccc(C(=O)N2CCN(c3ccccn3)CC2)cc1	·	-20%	·	11µM*	-2%	·
COc1ccc(NC(=O)c2ccc(NCCN3C(=O)CCC3=O)c([N+](=O)[O-])c2)cc1	6%	-10%	?	-2%	0%	-19%
COCc1cc(C)nc2sc(C(=O)Nc3ccccc3F)c(N)c12	-2%	22%	?	10µM*	0%	7%
CC(=O)c1ccc(-c2ccc(C(=O)N(C)Cc3nc4ccccc4c(=O)[nH]3)o2)cc1	·	15%	?	7.1µM*	1%	?
CCOc1ccc(NC(=O)c2ccc(NS(=O)(=O)c3cccs3)cc2)cc1	7%	-11%	0.83µM*	-13%	5%	-3%
COc1ccc(CC2SC(N)=NC2=O)cc1 (stereo unspecified)	15%	14%	?	15%	4%	21%
COCCNC(=O)Cn1nc(-c2ccc(C)cc2)c2ccccc2c1=O	-3%	-7%	7%	2%	-1%	29%
CC(C)(C)NC[C@H](O)COc1cccc2c1CCCC2=O	·	0%	1%	12%	·	-78%
COc1cc(O)c(C(CC(=O)N2CCCC(C)C2)c2ccc(N(C)C)cc2)c(OC)c1 (stereo unspecified)	-36%	?	?	5%	-2%	?
CC(C)(C)C(=O)NC(=S)NCc1ccccc1	15%	-13%	9.3µM*	5%	-12%	-31%
CC(=O)N1CCN(C2c3cccc4cccc(c34)C2NS(=O)(=O)c2ccccc2)CC1 (stereo unspecified)	-28%	0%	13%	16%	-3%	?
COc1cc(/C=N/N=C(N)N)ccc1OCc1ccccc1Cl	·	-15%	29%	14µM*	-2%	2.6µM*
O=C(Nc1cccc(F)c1)N1CCCC(CNS(=O)(=O)Cc2ccccc2)C1 (stereo unspecified)	2%	10%	5.2µM*	10%	1%	9%
O=C(CN1C(=O)NC(CCc2ccccc2)C1=O)Nc1ccc(F)c(F)c1F (stereo unspecified)	·	-1%	·	2%	2%	·
CSc1ccc(C(=O)NC2CCSc3ccccc32)cc1 (stereo unspecified)	-2%	-8%	?	2%	1%	-5%
COCCCn1c(=NC(C)=O)c(C#N)cc2c(=O)n3cccc(C)c3nc21	-2%	0%	?	-23%	0%	3%
CCCC(=O)Nc1nc2c(OC)ccc(OC)c2s1	-60%	-6%	17%	8.9µM*	-1%	·
CCN(CC)S(=O)(=O)c1ccc(NC(=O)c2ccc(OCC3CCCO3)cc2)cc1 (stereo unspecified)	·	6%	9.3µM*	6.3µM*	12%	9.3µM*
SMILES	NS1 inh	AMA1-RON2 inh	Pf growth 96h	HCV inh	SARS PLP yeast	Pf growth 48h
Cc1nc(-c2cccc(NC(=O)c3ccco3)c2)cs1	-39%	4%	-22%	-28%	?	?
Cc1cc(C)c(NC(=O)C2CCN(C(=O)c3ccco3)CC2)c(C)c1	12%	21%	0%	0%	1%	21%
O=C(Nc1ccc2c(c1)Cc1ccccc1-2)[C@@H]1[C@H](C(=O)O)[C@]2(Cl)C(Cl)=C(Cl)[C@@]1(Cl)C2(Cl)Cl	9%	·	·	·	·	·
COc1cccc(C(=O)NC(Cc2ccccc2)c2ccc3c(c2)OCCCO3)c1 (stereo unspecified)	-4%	-1%	3.3µM*	?	4%	·
N=C1C(c2ccccc2)=C(O)CN1c1cccc(S(=O)(=O)N2CCOCC2)c1	3%	6%	15%	1%	0%	9%
CC1(C)CC(NNCCC#N)=CC(=[N+]2CCCC2)C1	·	-1%	?	1%	-4%	0%
CNc1ccc(C(=O)OCC(=O)Nc2ccnn2C(C)C)cc1[N+](=O)[O-]	·	-3%	?	9%	2%	?
Cn1c(=O)n(CC(=O)N2CCN(c3nnc(-c4ccccc4)c4ccccc34)CC2)c2ccccc21	-7%	7%	13µM*	?	-13%	17%
Fc1cccc(Cn2cc(C(=S)N3CCOCC3)c3ccccc32)c1	4%	-7%	120%	-11%	-1%	?
O=C(C(=O)N1CCN(c2ccccc2F)CC1)c1cn(CC(=O)N2CCCC2)c2ccccc12	·	11%	·	·	·	·
CCOc1ccc(-c2noc(-c3cccnc3)n2)cc1OC	-9%	-4%	9.3µM*	-12%	1%	141%
O=C(CN(C(=O)Cn1nnc(-c2ccccc2F)n1)c1cnc2ccccc2c1)NCC1CCCO1 (stereo unspecified)	·	2%	?	3%	3%	9.3µM*
CC(NC(=O)N1CCN(c2ccccc2F)CC1)c1ccc(F)c(F)c1 (stereo unspecified)	-11%	1%	0%	1%	-4%	?
O=C(CCl)N(c1ccc(Cl)cc1)c1c[nH]c2ccccc12	-9%	7%	·	2.5µM*	-26%	2.3µM*
CC(C)c1[nH]nc2c1C(c1cccc(OC(=O)N3CCOCC3)c1)C(C#N)=C(N)O2 (stereo unspecified)	-13%	11%	12µM*	0%	-4%	-21%
CC(C)(C)SCCNC(=O)/C=C/c1cccc([N+](=O)[O-])c1	2%	1%	16%	-2%	-9%	42%
O=C1ON(Cc2ccccc2)C(c2ccccc2)N1c1ccccc1 (stereo unspecified)	·	-4%	·	2%	·	·
Cc1cccn2c(=O)c3cc(C#N)c(=NC(=O)c4ccccc4)n(Cc4ccco4)c3nc12	·	-11%	·	4µM*	·	·
CCCCC1CCC(C(=O)Nc2ccccc2N2CCOCC2)CC1 (stereo unspecified)	·	2%	?	?	-2%	15µM*
CCN(CCCNC(=O)CN(C)S(=O)(=O)c1cccc2nsnc12)c1ccccc1	-12%	-9%	12µM*	?	-1%	?
